High-throughput results as filed in PubChem BioAssay.
FMDV antiviral – blocks foot and mouth disease virus | Potency, µM (highest dose often 57.9 µM), inactives show at the highest dose activity change, negative = inhibition, usual class: inhibitors | FMDV antiviral cell-based qHTS | AID 1159524 | hit rate 1.2% among 410,000; calls by dose curve; tested in HEK293T cells; note: read-out not given here; potency is the fitted concentration of half-maximal effect; % is set by controls: 0 for no effect and ±100 for the full control effect; nearly all actives have a fitted effect of over 45% in size
HCV inh – inhibitors of hepatitis C virus infection; Huh7.5.1 HCVcc-Cre infection, luciferase reporter, 44 h; Potency, µM (top dose mostly 41.8 µM), for the others: at the top dose activity change, negative = inhibition, hits mostly inhibitors; hit rate 3.4% among 340,000; active = well fitted inhibition curve with a large enough effect; inconclusive = small, poorly fitted or top-dose-only effect, or another doubt; inactive = no such curve, though single readings can be large or run the other way; note: potency is the fitted concentration of half-maximal effect; % is set by controls: 0 for no effect and ±100 for the full control effect
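Reporter virus HCVcc-Cre (~0.5 moi) infects cells exposed to compound; seeding density 1,000 cells/well with 4 h settling beforehand. Luminescence, 15 sec read, taken 44 h post-infection following a 15 min RT substrate incubation.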
Shiga inhibitor – blocks Shiga toxin action in Vero cells; inhibition, % at 38.7 µM; hit rate 9.2% among 290,000; Vero cells, Shiga toxin protein synthesis inhibition reporter; in the data active = inhibition mostly above about 28%, no sharp cut-off; inactive = mostly below about 43%; note: 0% is about no effect
Cycloheximide cs – counter-screen for Shiga toxin inhibitors: cycloheximide protein synthesis inhibition; max response, %; hit rate 12% among 300,000; cell reporter, cycloheximide protein synthesis inhibition counterscreen; AID 2314; in the data active = max response mostly above about 13%, no sharp cut-off; inactive = mostly below about 14%; note: read at 38.3 µM for the half of the compounds with a filed dose; 0% is about no effect
MARV entry inh – blocks Marburg virus binding to or entry into cells. Marburg virus pseudotyped entry inhibition, cell reporter. Potency, µM (titrated, usually from 37.8 µM), for the others: top-dose activity change, negative = inhibition, usual class: inhibitors. hit rate 1.8% among 300,000. AID 540276; calls by dose curve; tested in HEK293 cells; note: potency is the fitted concentration of half-maximal effect; % is set by controls: 0 for no effect and ±100 for the full control effect
Lassa entry inh – blocks Lassa virus binding to or entry into cells | Lassa virus pseudotype entry inhibition, cell reporter | Potency, µM (titrated, usually from 37.9 µM), without a hit: at the top dose activity change, negative = inhibition, hits mostly inhibitors | hit rate 1.2% among 300,000 | AID 540256; calls by dose curve; tested in HEK293 cells; note: potency is the fitted concentration of half-maximal effect; % is set by controls: 0 for no effect and ±100 for the full control effect; nearly all actives have a fitted effect of over 50% in size
* hit, by the source's call; ? = inconclusive; . = no result given; [ ] = another dose, or the depositor's remark. Only some compounds are listed: those with a hit (about 13% of all), similar ones and a draw of the others.

SMILES	FMDV antiviral	HCV inh	Shiga inhibitor	Cycloheximide cs	MARV entry inh	Lassa entry inh
Cc1cc(C(=O)C(C)Sc2cccc[n+]2[O-])c(C)n1-c1ccc(Cl)cc1 (stereo unspecified)	-7%	4.5µM*	10	10*	?	?
CN(C1CCCCC1)S(=O)(=O)c1ccc(NC(=O)c2ccc(Br)o2)cc1	-23%	17%	-1	7	-13%	11µM*
Cc1ccc(C(=O)NCCC2=CCCCC2)cc1S(=O)(=O)N1CCCCC1	-1%	?	.	.	?	7.9µM*
COC(=O)c1ccccc1NC(=O)CCc1c(C)nc2c(c(C)nn2-c2ccccc2)c1C	-20%	.	.	.	12%[46.1 µM]	5%[46.1 µM]
COCCNC(=O)c1sc2nc(-c3ccccc3)cn2c1C	25%	5%	70*	29*	34%	23%
CC1=NN(Cc2ccccc2)C(=O)/C1=C\c1ccc(N(C)C)cc1	0%	17%	32*	31*	5%	-3%
CC1CCN(C(=S)Nc2ccc(F)cc2)CC1	65%	-2%	17	-2	?	?
O=C(Nc1ccccc1Cl)c1cc(C2CCCCN2C(=O)OCCF)on1 (stereo unspecified)	19%	.	.	.	.	.
Cc1ccccc1OCCNC(=O)/C=C/c1ccccc1	30%	3%	24*	19	21%	7%
CCOC(=O)CN1C(=O)/C(=C/c2ccc(Cl)cc2)Oc2ccccc21	-5%	13%	-11	-3	-6%[46.1 µM]	-2%[46.1 µM]
Cn1c(C(=O)NCc2ccccc2Cl)cc2sc(Cl)cc21	12%	.	.	.	3.2µM*	.
COc1ccc(COC(=O)c2c(C)nn(-c3ccccc3)c2Cl)cc1	-6%	?	39*	22*	27%[46.1 µM]	?
Cc1ccc(NC(=O)CNCc2ccccc2)c(Br)c1	48%	-4%	157*	16*	6%[46.1 µM]	.
Cc1oc2cc3oc(=O)c(CCC(=O)NCCN4CCOCC4)c(C)c3cc2c1C	20%	2%	31*	29*	.	.
CCN(CC)CCNC(=O)c1ccc(NC(C)=O)cc1	-12%	3%[8.37 µM]	8	0	?	25%
COc1ccc(-c2cc(C(=O)N3CCN(c4ccccn4)CC3)c3ccccc3n2)cc1	18%	?	75*	43*	?	?
N#C/C(=C\c1ccco1)C(=O)NCC1CCCO1 (stereo unspecified)	21%	?	50*	17*	?	3%
CN(CCO)C(=O)c1cn(C2CCCN(Cc3cc4ccccc4s3)C2)nn1 (stereo unspecified)	-23%	.	.	.	.	.
CC(C)=CCC/C(C)=C/CNC(=O)C[C@H]1C[C@H](C(=O)N2CCOCC2)[C@@]2(CCC3CCCC3)c3[nH]c4cc(CCC(=O)N(C)C)ccc4c3CCN2C1=O	?	11µM*	.	.	.	.
O=C(N/N=C\c1ccc([N+](=O)[O-])s1)C1COc2ccccc2O1 (stereo unspecified)	-18%	10µM*	3	1	.	.
COC(=O)CCCNc1ncccc1[N+](=O)[O-]	9%	-13%	36	2	-16%[46.1 µM]	-5%
O=C(NC(=S)Nc1cccc(O)c1)c1ccco1	59%	?	94*	54*	.	.
CCCOc1ccc(-c2nc(OCC)c3ccccc3n2)cc1	.	?	32*	11	3%	-7%
Cc1n[nH]c(=S)n1/N=C/c1ccccc1OCc1ccc(Cl)cc1Cl	-11%	4%	-11	-4	0%	?
CCn1nnnc1NC(=O)c1ccc2ccccc2c1	12%	7%	-3	5	22%[46.1 µM]	-16%
SMILES	FMDV antiviral	HCV inh	Shiga inhibitor	Cycloheximide cs	MARV entry inh	Lassa entry inh
N#Cc1cc(-c2ccccc2)c[nH]c1=O	8%	2%	4	0	-1%	?
CCN(c1ccccc1)S(=O)(=O)c1ccc(Cl)c(NC(=O)COC(=O)c2ccc(O)cc2)c1	?	?	20	0	-12%	?
C=CCn1c(SC(C)C(N)=O)nc2sc(CC)cc2c1=O (stereo unspecified)	-15%	-5%	5	-1	0%[46.1 µM]	8%
CCCCOc1ccccc1NC(=O)c1ccco1	-6%	?	-5	-4	?	?
COc1ccccc1/C=C(/CC(=O)NCc1ccc2c(c1)OCO2)c1nc2ccccc2s1	5%	-22%	67*	20*	?	-1%
Cc1cc(=O)[nH]c(N/N=C/c2ccccn2)n1	51%	1µM*	-34	14*	2.6µM*	7.1µM*
O=S(=O)(c1cccs1)N1CCN(c2ccc(Cl)cc2)CC1	-6%	-6%	-4	-9	6%[46.1 µM]	-12%[46.1 µM]
CCCc1oc2ccc(NS(=O)(=O)c3ccc(OC)cc3)cc2c1C(=O)OCC	23%	.	.	.	.	1µM*
CC1CCN(C(=O)CCCC(=O)O)CC1	3%	5%	-7	-1	-17%	1%
CCOC(=O)C1(Cc2ccccc2C)CCCN(C(=O)c2ccc3nccnc3c2)C1 (stereo unspecified)	-18%	-6%	-6	-3	-12%	-20%
CCn1nc([N+](=O)[O-])c(C(C#N)c2nc3cc(C(F)(F)F)ccc3s2)c(Cl)c1=O (stereo unspecified)	2µM*	11µM*	-8	-1	-19%	10%
OCC[C@@H]1C[C@@H](O)[C@H](O)[C@]2(Cc3ccccc3CCO2)O1	-8%	14%	3	-1	.	.
CCOc1cc(C(=O)OCC(=O)Nc2ccc(SC(F)F)cc2)cc(OCC)c1OCC	-5%	?	12	4	?	?
CCOC(=O)[C@@H]1[C@H]2COc3ccc(Br)cc3[C@@H]2N2C(=O)N(c3ccc(Br)cc3)C(=O)[C@]12C	-26%	-3%	6	0	.	.
CCCCCn1c(=O)[nH]c2cc(C(=O)N3CCN(CC)CC3)ccc2c1=O	-18%	-18%	-14	-1	9%	4%
Cc1ccc(-n2nc(C)c(C(=O)Nc3cccc(C(=O)NC4CC4)c3)n2)c(C)c1	28µM*	11µM*	.	.	.	.
COc1ccc(C(=O)C=Cc2ccc3c(c2)OCO3)cc1OC	7%	.	.	.	.	.
COC(=O)N/N=C/c1ccccc1Cl	-5%	3%	21	9	8%[46.1 µM]	?
O=C(NCCc1ccc(F)cc1)c1ccc([N+](=O)[O-])cc1	38%	-22%	67*	34*	9%	-18%
COc1ccc(C(CNC(=O)c2cccc(S(=O)(=O)Nc3ccc(C)cc3)c2)N2CCCCC2)cc1 (stereo unspecified)	5%	3.2µM*	.	.	?	?
O=C(Nc1ccc(N2CCCC2)c(Cl)c1)c1ccc([N+](=O)[O-])cc1	-17%	?	9	15	-2%	1%
O=C(CCN1CCN(C(c2ccccc2)c2ccccc2)CC1)N/N=C/c1ccc(O)cc1O	-23%	7.9µM*	-17	-5	?	?
N#Cc1ccc(C(=O)Nc2nnc(-c3ccco3)o2)cc1	53%	?	37	13	?	-15%
CCN(CC)c1ccc(-c2nnc(SCC(=O)Nc3ccccc3C#N)n2-c2ccccc2)cc1	?	?	-10	-4	?	11µM*
CCOc1ccc(-c2nnc(-c3cccs3)o2)cc1	-51%	?	130*	45*	?	?
